# In PubChem BioAssay (EPA / NIEHS):
# The source made the active and inactive calls. The calls were made as follows: active = hit-call score of the fitted dose curve at least 0.9, where 1 is the maximum; inactive = score below 0.9.
# Legend:
# [1] = ATG_GLI_CIS: Attagene CIS-FACTORIAL HepG2 Assay for human Zinc Finger Protein GLI1 (AID 2282945); details: HepG2, Attagene cis-factorial reporter mRNA, GLI element; actives raise or lower the signal
# How it was run: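 HepG2 cells transiently transfected with cis-promoter multiplexed reporter units report endogenous transcription factor activity. After 24 h chemical exposure, reporter mRNA was quantified by RT-PCR, 6-FAM labelling, HpaI digestion and capillary electrophoresis, with bidirectional fitting against DMSO.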
# [2] = ATG_GRE_CIS: Attagene CIS-FACTORIAL HepG2 Assay for human Glucocorticoid Response Elements (GRE) (AID 2282947); details: HepG2 GRE cis-reporter, Attagene multiplex mRNA; actives raise or lower the signal
# How it was run: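 Cells (HepG2) bearing transfected cis-promoter reporter transcription units were treated with chemical for 24 hours. Reporter mRNA was measured via RT-PCR with capillary electrophoresis, and activity was fitted in both directions relative to DMSO.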
# [3] = ATG_ISRE_CIS: Attagene CIS-FACTORIAL HepG2 Assay for human Interferon Regulatory Factor 1 (IRF1) binding to an Interferon-Stimulated Response Element (ISRE) (AID 2282948); details: HepG2 ISRE cis-reporter (Attagene), mRNA transcription readout; actives raise or lower the signal
# How it was run: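 Multiplexed mRNA reporter readout in human liver HepG2 cells: cis-element-driven reporters transfected, compound added for 24 h, transcripts amplified, fluorescently labelled and sized by capillary electrophoresis; curve fitting bidirectional against DMSO.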
# [4] = ATG_M_32_CIS: Attagene CIS-FACTORIAL HepG2 Assay for M32 Transcription Factor (Internal Marker) (AID 2282949); details: HepG2 Attagene cis-factorial M32 reporter, mRNA; actives raise or lower the signal;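 also: background control marker of the multiplexed CIS panel rather than a real target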
# How it was run: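 HepG2 transfectants (cis-regulated reporter transcription units) dosed 24 h. Reporter mRNA by RT-PCR plus CE, analysed as gain or loss relative to DMSO.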
# [5] = ATG_M_06_CIS: Attagene CIS-FACTORIAL HepG2 Assay for M06 Transcription Factor (Internal Marker) (AID 2282950); details: HepG2 Attagene CIS-FACTORIAL M06 internal marker reporter; actives raise or lower the signal
# How it was run: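 HepG2 cells transiently transfected with cis-regulated multiple reporter transcription units were exposed to chemical for 24 h; reporter mRNA was quantified by RT-PCR, 6-FAM primer labelling, HpaI digestion and capillary electrophoresis, fitted bidirectionally against DMSO.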
# [6] = target: Hypoxia-inducible factor 1-alpha (Homo sapiens) (UniProt Q16665); assay: ATG_HIF1a_CIS: Attagene CIS-FACTORIAL HepG2 Assay for human Hypoxia Inducible Factor 1 (HIF1A) (AID 2282951); details: HepG2 Attagene cis-factorial HIF1a reporter transcription; actives raise or lower the signal
# Hypoxia-inducible factor 1-alpha (Homo sapiens), sequence (Q16665 whole entry, looked up): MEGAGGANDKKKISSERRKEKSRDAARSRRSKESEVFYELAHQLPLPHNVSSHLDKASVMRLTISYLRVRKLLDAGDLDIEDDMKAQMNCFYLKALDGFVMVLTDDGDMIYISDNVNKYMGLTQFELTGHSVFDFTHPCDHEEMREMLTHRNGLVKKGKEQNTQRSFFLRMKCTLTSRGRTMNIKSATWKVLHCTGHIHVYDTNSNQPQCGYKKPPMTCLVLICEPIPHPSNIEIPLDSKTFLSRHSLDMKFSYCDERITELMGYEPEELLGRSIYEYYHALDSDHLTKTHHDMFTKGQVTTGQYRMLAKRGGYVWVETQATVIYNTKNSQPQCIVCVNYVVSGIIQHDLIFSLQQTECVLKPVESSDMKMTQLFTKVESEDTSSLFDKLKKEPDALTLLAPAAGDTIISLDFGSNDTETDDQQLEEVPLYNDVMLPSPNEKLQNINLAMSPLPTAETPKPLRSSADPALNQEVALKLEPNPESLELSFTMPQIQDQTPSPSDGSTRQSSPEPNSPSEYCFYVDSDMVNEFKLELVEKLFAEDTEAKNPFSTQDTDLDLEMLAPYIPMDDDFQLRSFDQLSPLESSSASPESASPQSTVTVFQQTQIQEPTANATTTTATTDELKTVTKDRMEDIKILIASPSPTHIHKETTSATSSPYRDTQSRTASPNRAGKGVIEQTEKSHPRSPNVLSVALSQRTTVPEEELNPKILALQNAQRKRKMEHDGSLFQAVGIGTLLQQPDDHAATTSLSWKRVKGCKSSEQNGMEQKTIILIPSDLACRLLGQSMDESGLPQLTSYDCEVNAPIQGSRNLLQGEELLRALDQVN
# How it was run: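 Endogenous-TF cis reporter readout, human HepG2 cells, 24 h incubation; mRNA detected via RT-PCR and capillary electrophoresis fluorescence; DMSO-normalised bidirectional fitting.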
# [7] = target: Hepatocyte nuclear factor 6 (Homo sapiens) (UniProt Q9UBC0); assay: ATG_HNF6_CIS: Attagene CIS-FACTORIAL HepG2 Assay for human Hepatocyte Nuclear Factor 6 (HNF6) (AID 2282952); details: HepG2 Attagene cis-factorial HNF6 reporter transcription; actives raise or lower the signal
# Hepatocyte nuclear factor 6 (Homo sapiens), sequence (Q9UBC0 whole entry, looked up): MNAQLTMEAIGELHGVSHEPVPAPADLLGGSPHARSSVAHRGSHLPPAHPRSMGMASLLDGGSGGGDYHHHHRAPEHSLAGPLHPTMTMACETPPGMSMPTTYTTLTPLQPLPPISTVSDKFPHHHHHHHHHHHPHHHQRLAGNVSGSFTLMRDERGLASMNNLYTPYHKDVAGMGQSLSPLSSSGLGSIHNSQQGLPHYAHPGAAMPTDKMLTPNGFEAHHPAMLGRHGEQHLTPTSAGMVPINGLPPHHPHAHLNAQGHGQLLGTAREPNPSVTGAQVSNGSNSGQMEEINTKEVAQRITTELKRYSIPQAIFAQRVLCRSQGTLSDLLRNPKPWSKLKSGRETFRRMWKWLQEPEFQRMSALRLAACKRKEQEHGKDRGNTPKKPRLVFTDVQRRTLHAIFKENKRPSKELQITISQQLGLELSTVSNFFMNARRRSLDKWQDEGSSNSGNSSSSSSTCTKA
# How it was run: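 Endogenous factor activity read in transiently transfected HepG2 via promoter-regulated reporter transcripts. RNA harvested 24 h post-dosing, reverse-transcribed, PCR-amplified, FAM-labelled, HpaI-digested and resolved by capillary electrophoresis; fitted in both directions against DMSO.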
# [8] = target: Heat shock factor protein 1 (Homo sapiens) (UniProt Q00613); assay: ATG_HSE_CIS: Attagene CIS-FACTORIAL HepG2 Assay for human Heat Shock Transcription Factor 1 (HSE) (AID 2282953); details: HepG2 HSE cis-reporter, Attagene RNA transcription; actives raise or lower the signal
# Heat shock factor protein 1 (Homo sapiens), sequence (Q00613 whole entry, looked up): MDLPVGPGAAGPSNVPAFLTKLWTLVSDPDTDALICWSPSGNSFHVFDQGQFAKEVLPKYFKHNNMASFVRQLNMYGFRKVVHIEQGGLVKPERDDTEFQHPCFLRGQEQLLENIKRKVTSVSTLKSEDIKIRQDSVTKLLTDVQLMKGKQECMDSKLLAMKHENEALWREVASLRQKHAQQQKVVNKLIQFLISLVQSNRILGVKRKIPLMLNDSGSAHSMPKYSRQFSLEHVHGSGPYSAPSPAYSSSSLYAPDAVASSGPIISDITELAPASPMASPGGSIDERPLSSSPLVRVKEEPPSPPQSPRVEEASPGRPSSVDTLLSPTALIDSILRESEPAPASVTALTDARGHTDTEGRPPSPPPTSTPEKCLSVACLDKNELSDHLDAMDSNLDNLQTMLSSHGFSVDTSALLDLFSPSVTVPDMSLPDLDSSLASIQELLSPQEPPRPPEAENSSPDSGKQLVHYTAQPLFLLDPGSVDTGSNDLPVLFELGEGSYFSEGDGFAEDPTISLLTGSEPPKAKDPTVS
# How it was run: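 HepG2 cells transiently transfected with multiple reporter transcription units under cis-regulatory promoter control, measuring endogenous transcription factor activity. After 24 h chemical exposure, reporter mRNA quantified by RT-PCR, fluorescent labelling, HpaI digestion and capillary electrophoresis; bidirectional fit versus DMSO.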
# [9] = ATG_MRE_CIS: Attagene CIS-FACTORIAL HepG2 Assay for human Metal Responsive Element (MRE) (AID 2282954); details: HepG2 MRE cis-reporter transcription, Attagene multiplex; actives raise or lower the signal
# How it was run: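 Cells were transfected with cis-promoter reporter transcription units, then dosed for 24 h. RNA was reverse-transcribed, amplified, fluorescently labelled and resolved by capillary electrophoresis, and activity was fitted in both directions relative to DMSO.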
# [10] = ATG_PBREM_CIS: Attagene CIS-FACTORIAL HepG2 Assay for human Phenobarbital-responsive Enhancer Module (PBREM) (AID 2282955); details: HepG2 PBREM cis-reporter, Attagene multiplexed transcription; actives raise or lower the signal
# How it was run: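 Readout: reporter mRNA, fluorescent RT-PCR fragments separated by capillary electrophoresis. System: HepG2 transiently transfected with cis-regulated reporter units. Exposure: 24 h. Analysis: bidirectional, DMSO baseline.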
# [11] = target: Paired box protein Pax-6 (Homo sapiens) (UniProt P26367); assay: ATG_Pax6_CIS: Attagene CIS-FACTORIAL HepG2 Assay for human Paired Box 6 (PAX6) (AID 2282956); details: HepG2 CIS-FACTORIAL PAX6 reporter transcription, RNA readout; actives raise or lower the signal
# Paired box protein Pax-6 (Homo sapiens), sequence (P26367 whole entry, looked up): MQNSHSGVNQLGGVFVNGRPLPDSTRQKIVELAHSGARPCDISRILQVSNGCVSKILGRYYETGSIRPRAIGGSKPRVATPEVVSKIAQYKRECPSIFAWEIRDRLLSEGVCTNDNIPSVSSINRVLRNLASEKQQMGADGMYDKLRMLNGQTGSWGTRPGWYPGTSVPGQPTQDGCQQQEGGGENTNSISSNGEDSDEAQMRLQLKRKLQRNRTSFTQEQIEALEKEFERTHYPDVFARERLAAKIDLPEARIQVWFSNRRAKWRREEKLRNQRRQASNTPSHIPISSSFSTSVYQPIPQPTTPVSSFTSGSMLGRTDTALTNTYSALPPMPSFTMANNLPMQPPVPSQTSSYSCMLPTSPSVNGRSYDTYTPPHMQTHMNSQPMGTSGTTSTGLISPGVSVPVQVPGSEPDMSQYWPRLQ
# How it was run: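 Fluorescent RT-PCR products separated by capillary electrophoresis report PAX6-linked promoter mRNA in HepG2 cells 24 h post-dose. Curves fitted bidirectionally, DMSO as negative control.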
# [12] = ATG_PXRE_CIS: Attagene CIS-FACTORIAL HepG2 Assay for human Pregnane X Receptor Element (PXRE) (AID 2282957); details: HepG2 Attagene CIS-FACTORIAL PXRE reporter, mRNA; actives raise or lower the signal
# How it was run: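 Reporter transcripts under endogenous PXR-responsive cis-regulation quantified from total RNA of transfected HepG2 cells 24 h post-dosing, via RT-PCR with fluorescent primer extension and capillary electrophoresis. Gain or loss of signal fitted against DMSO baseline.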
# [13] = ATG_RORE_CIS: Attagene CIS-FACTORIAL HepG2 Assay for human RAR-related Orphan Receptor Element (RORE) (AID 2282959); details: HepG2 Attagene cis-factorial RORE reporter, mRNA; actives raise or lower the signal
# How it was run: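 Measured here: transcript induction of a cis-regulated reporter in HepG2 cells transiently transfected via FuGene 6. After 24 h, RNA was processed by RT-PCR and fluorescent capillary electrophoresis; DMSO defined baseline activity.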
# [14] = ATG_Sox_CIS: Attagene CIS-FACTORIAL HepG2 Assay for human SRY-box transcription factor (SOX) (AID 2282960); details: HepG2 Attagene cis-factorial SOX reporter, mRNA; actives raise or lower the signal
# How it was run: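 Using transiently transfected HepG2 cells, reporter transcription driven by cis elements was assessed 24 h after dosing. Signal was fluorescence of capillary-separated RT-PCR products, with DMSO defining baseline activity.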
# [15] = target: Transcription factor Sp1 (Homo sapiens) (UniProt P08047); assay: ATG_Sp1_CIS: Attagene CIS-FACTORIAL HepG2 Assay for human Specificity Protein 1 (Sp1) (AID 2282961); details: HepG2 Sp1 cis-reporter transcription, actives raise or lower the signal
# Transcription factor Sp1 (Homo sapiens), sequence (P08047 whole entry, looked up): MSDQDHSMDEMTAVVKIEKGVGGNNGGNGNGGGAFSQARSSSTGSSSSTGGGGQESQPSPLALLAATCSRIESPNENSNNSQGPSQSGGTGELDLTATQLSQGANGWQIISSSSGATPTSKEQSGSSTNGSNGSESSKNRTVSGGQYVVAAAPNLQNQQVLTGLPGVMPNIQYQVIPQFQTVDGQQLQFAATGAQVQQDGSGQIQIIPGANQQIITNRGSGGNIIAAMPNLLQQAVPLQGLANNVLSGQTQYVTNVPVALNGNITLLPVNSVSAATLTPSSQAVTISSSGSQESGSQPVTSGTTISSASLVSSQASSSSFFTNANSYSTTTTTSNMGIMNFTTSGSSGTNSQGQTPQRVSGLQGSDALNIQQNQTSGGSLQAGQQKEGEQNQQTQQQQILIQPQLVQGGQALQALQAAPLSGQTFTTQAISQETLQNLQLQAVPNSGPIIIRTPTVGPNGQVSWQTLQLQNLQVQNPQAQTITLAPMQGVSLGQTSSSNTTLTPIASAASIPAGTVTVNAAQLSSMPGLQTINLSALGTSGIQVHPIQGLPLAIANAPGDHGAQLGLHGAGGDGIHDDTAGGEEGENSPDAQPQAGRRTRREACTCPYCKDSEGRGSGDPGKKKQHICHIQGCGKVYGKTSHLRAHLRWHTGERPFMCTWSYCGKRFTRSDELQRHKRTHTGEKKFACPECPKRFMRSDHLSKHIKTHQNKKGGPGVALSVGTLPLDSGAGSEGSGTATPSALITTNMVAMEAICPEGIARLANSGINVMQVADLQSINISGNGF
# How it was run: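 After transient transfection of HepG2 cells with cis-promoter reporter units and 24 h chemical treatment, reporter transcripts were quantified by RT-PCR and capillary electrophoresis fluorescence. Gain- and loss-of-signal fitted against DMSO.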
# [16] = ATG_SREBP_CIS: Attagene CIS-FACTORIAL HepG2 Assay for human Sterol Regulatory Element Binding (SREBP) (AID 2282962); details: HepG2 Attagene cis-factorial SREBP reporter, mRNA; actives raise or lower the signal
# How it was run: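 Endogenous factor activity is measured in HepG2 through multiplexed reporter units under cis-element control. Following a 24 h incubation, reporter transcripts are reverse-transcribed, PCR-amplified and sized by capillary electrophoresis; activity is fitted in both directions relative to DMSO.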
# [17] = target: Signal transducer and activator of transcription 3 (Homo sapiens) (UniProt P40763); assay: ATG_STAT3_CIS: Attagene CIS-FACTORIAL HepG2 Assay for human Signal Transducer and Activator of Transcription 3 (STAT3) (AID 2282963); details: HepG2, Attagene cis-factorial STAT3 reporter transcription; actives raise or lower the signal
# Signal transducer and activator of transcription 3 (Homo sapiens), sequence (P40763 whole entry, looked up): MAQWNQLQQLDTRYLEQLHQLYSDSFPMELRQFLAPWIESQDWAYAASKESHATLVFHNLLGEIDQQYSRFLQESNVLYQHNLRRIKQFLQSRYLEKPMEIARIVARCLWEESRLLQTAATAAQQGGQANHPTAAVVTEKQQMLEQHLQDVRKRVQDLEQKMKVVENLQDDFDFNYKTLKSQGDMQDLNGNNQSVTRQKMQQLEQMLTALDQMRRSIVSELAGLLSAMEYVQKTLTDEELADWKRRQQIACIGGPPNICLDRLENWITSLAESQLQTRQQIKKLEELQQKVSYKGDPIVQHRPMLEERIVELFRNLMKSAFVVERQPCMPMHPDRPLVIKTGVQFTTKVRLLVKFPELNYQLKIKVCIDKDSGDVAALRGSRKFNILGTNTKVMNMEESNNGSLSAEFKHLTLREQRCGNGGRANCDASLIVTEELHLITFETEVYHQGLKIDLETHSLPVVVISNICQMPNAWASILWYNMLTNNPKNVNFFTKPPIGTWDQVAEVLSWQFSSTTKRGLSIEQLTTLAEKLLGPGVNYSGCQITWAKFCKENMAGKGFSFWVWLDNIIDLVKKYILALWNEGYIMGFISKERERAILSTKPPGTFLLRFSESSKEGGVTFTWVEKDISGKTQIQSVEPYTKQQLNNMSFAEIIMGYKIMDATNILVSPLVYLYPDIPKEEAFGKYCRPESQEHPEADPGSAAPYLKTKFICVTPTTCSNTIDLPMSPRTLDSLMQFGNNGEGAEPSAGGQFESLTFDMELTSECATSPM
# How it was run: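 HepG2, MRTU-transfected, 24 h dosing. RNA → RT → PCR → FAM label → HpaI → CE. Bidirectional fit vs DMSO.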
# [18] = ATG_TA_CIS: Attagene CIS-FACTORIAL HepG2 Assay for human TA Basal Promoter (AID 2282964); details: HepG2 Attagene CIS-factorial TA basal promoter reporter; actives raise or lower the signal
# How it was run: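 HepG2 cells transiently transfected with multiplexed cis-promoter reporter units, dosed 24 h. Reporter mRNA measured by RT-PCR, 6-FAM labelling, HpaI digestion and capillary electrophoresis; bidirectional fit versus DMSO baseline, serving as background control.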
# [19] = ATG_PPRE_CIS: Attagene CIS-FACTORIAL HepG2 Assay for human Peroxisome Proliferator-activated Response Element (PPRE) (AID 2282958); details: HepG2 PPRE cis-element reporter, Attagene transcription factor profiling; actives raise or lower the signal
# How it was run: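 After human HepG2 hepatoma cells were transiently transfected with cis-promoter reporter constructs, they were exposed to test chemicals for 24 hours. Reporter RNA was then reverse-transcribed, PCR-amplified, FAM-labeled, HpaI-digested and quantified by capillary electrophoresis.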
# [20] = target: Bile acid receptor (Homo sapiens) (UniProt Q96RI1); assay: ATG_IR1_CIS: Attagene CIS-FACTORIAL HepG2 Assay for human Nuclear Receptor Subfamily 1 Group H Member 4 (NR1H4), IR1 submotif (AID 2282946); details: IR1 reporter transcription, actives raise or lower the signal
# Bile acid receptor (Homo sapiens), sequence (Q96RI1 whole entry, looked up): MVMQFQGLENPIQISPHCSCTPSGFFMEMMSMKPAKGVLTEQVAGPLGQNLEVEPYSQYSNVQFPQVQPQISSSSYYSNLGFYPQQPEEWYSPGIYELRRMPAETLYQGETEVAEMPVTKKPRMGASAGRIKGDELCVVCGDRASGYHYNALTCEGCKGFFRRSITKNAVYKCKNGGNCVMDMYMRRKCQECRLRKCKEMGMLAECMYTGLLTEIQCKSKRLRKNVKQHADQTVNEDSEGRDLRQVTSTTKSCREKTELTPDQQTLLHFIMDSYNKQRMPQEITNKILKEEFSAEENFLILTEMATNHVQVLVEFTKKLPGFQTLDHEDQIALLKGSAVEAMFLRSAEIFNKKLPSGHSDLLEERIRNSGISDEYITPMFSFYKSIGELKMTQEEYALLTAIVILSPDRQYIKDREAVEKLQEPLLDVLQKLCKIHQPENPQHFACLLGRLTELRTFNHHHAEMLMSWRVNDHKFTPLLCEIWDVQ
# How it was run: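 Readout: reporter transcript levels by RT-PCR with fluorescent capillary electrophoresis, from HepG2 cells transiently transfected with multiplexed cis-regulated reporters and dosed 24 h. Gain- or loss-of-signal fitted versus DMSO negative control.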
structure (smiles),measurement,setting,value
OCCOCCOCCO,outcome,[1],inactive
same,outcome,[2],inactive
same,outcome,[3],inactive
same,outcome,[4],inactive
same,outcome,[5],inactive
same,outcome,[6],inactive
same,outcome,[7],inactive
same,outcome,[8],inactive
same,outcome,[9],inactive
same,outcome,[10],inactive
same,outcome,[11],inactive
same,outcome,[12],inactive
same,outcome,[13],inactive
same,outcome,[14],inactive
same,outcome,[15],inactive
same,outcome,[16],inactive
same,outcome,[17],inactive
same,outcome,[18],inactive
OC[C@H]1O[C@@H]2O[C@H]3[C@H](O)[C@@H](O)[C@@H](O[C@H]4[C@H](O)[C@@H](O)[C@@H](O[C@H]5[C@H](O)[C@@H](O)[C@@H](O[C@H]6[C@H](O)[C@@H](O)[C@@H](O[C@H]7[C@H](O)[C@@H](O)[C@@H](O[C@H]1[C@H](O)[C@H]2O)O[C@@H]7CO)O[C@@H]6CO)O[C@@H]5CO)O[C@@H]4CO)O[C@@H]3CO,outcome,[1],inactive
same,outcome,[2],inactive
same,outcome,[3],inactive
same,outcome,[4],inactive
same,outcome,[5],inactive
same,outcome,[6],inactive
same,outcome,[7],inactive
same,outcome,[8],inactive
same,outcome,[9],inactive
same,outcome,[10],inactive
same,outcome,[11],inactive
same,AC50,[12],18.4 µM (active)
same,outcome,[13],inactive
same,outcome,[14],inactive
same,outcome,[15],inactive
same,outcome,[16],inactive
same,outcome,[17],inactive
same,outcome,[18],inactive
O=S1(=O)CCCO1,outcome,[1],inactive
same,outcome,[2],inactive
same,outcome,[3],inactive
same,outcome,[4],inactive
same,outcome,[5],inactive
same,outcome,[6],inactive
same,outcome,[7],inactive
same,outcome,[8],inactive
same,outcome,[9],inactive
same,outcome,[10],inactive
same,outcome,[11],inactive
same,outcome,[12],inactive
same,outcome,[19],inactive
same,outcome,[13],inactive
same,outcome,[14],inactive
same,outcome,[15],inactive
same,outcome,[16],inactive
same,outcome,[17],inactive
same,outcome,[18],inactive
OC(Cn1cncn1)(Cn1cncn1)c1ccc(F)cc1F,outcome,[1],inactive
same,outcome,[2],inactive
same,outcome,[3],inactive
same,outcome,[4],inactive
same,outcome,[5],inactive
same,outcome,[6],inactive
same,outcome,[7],inactive
same,outcome,[8],inactive
same,outcome,[9],inactive
same,outcome,[11],inactive
same,outcome,[12],inactive
same,outcome,[13],inactive
same,outcome,[14],inactive
same,outcome,[15],inactive
same,outcome,[16],inactive
same,outcome,[17],inactive
same,outcome,[18],inactive
CCCCCCCCCC,outcome,[1],inactive
same,outcome,[20],inactive
same,outcome,[3],inactive
same,outcome,[4],inactive
same,outcome,[5],inactive
same,outcome,[6],inactive
same,outcome,[8],inactive
same,outcome,[9],inactive
same,outcome,[11],inactive
same,outcome,[12],inactive
same,outcome,[13],inactive
same,outcome,[14],inactive
same,outcome,[15],inactive
same,outcome,[16],inactive
same,outcome,[17],inactive
same,outcome,[18],inactive
CCOc1ccc2[nH]cc(C(=O)NCc3ccccc3)c(=O)c2n1,outcome,[1],inactive
same,outcome,[20],inactive
same,outcome,[3],inactive
same,outcome,[4],inactive
same,outcome,[5],inactive
same,outcome,[6],inactive
same,outcome,[7],inactive
same,outcome,[8],inactive
same,outcome,[9],inactive
same,outcome,[10],inactive
same,outcome,[11],inactive
same,AC50,[12],26.7 µM (active)
same,outcome,[19],inactive
same,outcome,[13],inactive
same,outcome,[14],inactive
same,outcome,[15],inactive
same,outcome,[16],inactive
same,outcome,[17],inactive
same,outcome,[18],inactive
CCCCCCCCCCCCCCCCOS(=O)(=O)O,outcome,[1],inactive
same,outcome,[20],inactive
same,AC50,[3],22.8 µM (active)
same,outcome,[4],inactive
same,outcome,[5],inactive
same,outcome,[6],inactive
same,outcome,[7],inactive
same,outcome,[8],inactive
same,AC50,[9],25.4 µM (active)
same,outcome,[10],inactive
same,outcome,[11],inactive
same,outcome,[12],inactive
same,outcome,[13],inactive
same,outcome,[14],inactive
same,outcome,[15],inactive
same,outcome,[16],inactive
same,outcome,[17],inactive
same,outcome,[18],inactive
